# Bioassay records from PubChem BioAssay.
# Neddylation inh: cullin neddylation inhibition; calls only at 25 µM; TR-FRET cullin neddylation, biochemical; actives 0.58% (n = 360,000); in the data active = inhibition above about 36%
# Target sequence (P61081 whole entry, looked up): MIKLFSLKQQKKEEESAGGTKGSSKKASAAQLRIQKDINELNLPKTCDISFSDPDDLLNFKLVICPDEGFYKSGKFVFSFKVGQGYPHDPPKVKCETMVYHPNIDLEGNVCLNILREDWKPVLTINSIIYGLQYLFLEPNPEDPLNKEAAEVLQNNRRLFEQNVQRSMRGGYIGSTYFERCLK
# Target sequence (Q13564 whole entry, looked up): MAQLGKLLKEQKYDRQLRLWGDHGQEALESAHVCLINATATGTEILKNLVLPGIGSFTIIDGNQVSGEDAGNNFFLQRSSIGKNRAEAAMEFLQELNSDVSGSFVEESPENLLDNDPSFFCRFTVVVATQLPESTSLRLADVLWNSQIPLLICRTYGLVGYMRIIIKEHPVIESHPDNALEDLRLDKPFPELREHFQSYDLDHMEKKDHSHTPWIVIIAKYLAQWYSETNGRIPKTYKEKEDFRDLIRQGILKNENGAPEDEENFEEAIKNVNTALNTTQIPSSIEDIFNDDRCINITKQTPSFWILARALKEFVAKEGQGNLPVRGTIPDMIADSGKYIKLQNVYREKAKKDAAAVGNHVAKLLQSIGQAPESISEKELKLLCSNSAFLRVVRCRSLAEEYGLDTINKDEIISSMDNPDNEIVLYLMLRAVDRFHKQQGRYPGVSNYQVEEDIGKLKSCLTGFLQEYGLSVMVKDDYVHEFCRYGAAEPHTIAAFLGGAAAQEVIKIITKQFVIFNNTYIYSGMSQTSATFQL
# MBD2 inh: MBD2-methylated oligo binding inhibition; Q9UBB5; TR-FRET, MBD2 binding to methylated oligonucleotide; inhibition, % at 4.4 µM; actives 0.31% (n = 370,000); AID 686964; in the data active = inhibition above about 13%
# UBC13 polyUb: blocks human UBC13 polyubiquitin chain formation. P61088. TR-FRET. inhibition, % at 20 µM. actives 0.47% (n = 330,000). AID 485273; in the data active = inhibition above about 45%, passing the limit was not always enough; inconclusive = no clear call, values can overlap the other calls
# UHRF1 MBD2 ctr: blocks human UHRF1 binding to methylated DNA; Q96T88; inhibition, % at 4.4 µM; AID 687016; actives 0.75% (n = 370,000); UHRF1 binding to methylated oligo, TR-FRET; in the data active = inhibition above about 21%;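 also: UHRF1 SRA domain binding a hemimethylated CpG hairpin DNA probe; 0% = median of test compound wells and 100% = reference inhibitor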
# Casp3 counter: inhibits human caspase-3 in UBC13 counter-screen; shares compounds with UBC13 polyUb; AID 488856; Recombinant caspase-3, Caspase-Glo 3/7 luminescence, 60 min; inhibition, % at 20 µM; actives 4% (n = 1,400);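 active = mean inhibition across replicates above about 26%, limit read from the data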;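 also: plate controls were DMSO with caspase-3 for no effect and DMSO wells lacking enzyme for full effect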
# UBC13 conf: human UBC13 polyubiquitin inhibition, confirmed. shares compounds with UBC13 polyUb. UBC13 polyubiquitination, TR-FRET, biochemical. inhibition, % at 10 µM. actives 68% (n = 1,400). AID 488859; in the data active = inhibition above about 45%; inconclusive = no clear call, values can overlap the other calls
# * = called active by the depositor; i = inactive; ? = inconclusive; / = not tested or not shown. Sampled rows, rich in hits. Any-hit rate of the full collection: about 1.8%.
SMILES,Neddylation inh,MBD2 inh,UBC13 polyUb,UHRF1 MBD2 ctr,Casp3 counter,UBC13 conf
COc1ccc(NC(=O)CSc2nc3ccccc3c(=O)n2Cc2cccs2)c(OC)c1,/,/,9,/,/,/
COc1ccc(S(=O)(=O)Nc2ccccc2C(=O)N2CCCCC2)cc1C,i,-4,-2,0,/,/
Cc1ccccc1C(=O)NCC(=O)NNC(=S)NC(=O)c1ccccc1C,i,-5,87*,-4,4,78*
CNC(=O)CN(CCc1ccccc1)S(=O)(=O)c1ccc(OC)cc1,i,-2,1,0,/,/
Cc1ccc(S(=O)(=O)N2CCCCC2)cc1NC(=O)CCCOc1ccccc1,i,4,-3,-1,/,/
Cc1ccc(-n2nc(C)c(C3(O)C(=O)N(C(C)C)c4ccccc43)c2N)cc1 (centres undefined),i,-4,9,-6,/,/
CCCCCc1cc(=O)oc2c(C(CCN3CCCC3)c3ccc(N(C)C)cc3)c(OC)cc(OC)c12 (centres undefined),i,3,82*,11,-2,43
Cc1ccc(C(OC(=O)c2ccco2)C(=O)NC(C)(C)C)cc1 (centres undefined),i,0,-1,2,/,/
CC(C(=O)NC1CCCC1)N(C(=O)c1snc(C(N)=O)c1N)c1ccc2c(c1)OCCO2 (centres undefined),i,-3,72*,0,1,72*
COC(=O)CCCC1=CC2=CC(=O)C(C)(OC(=O)c3cccs3)C(=O)C2=CN1CCc1ccccn1 (centres undefined),i,-9,-44,-6,/,/
CCOC(=O)NC(=O)CSc1nc2ccc([N+](=O)[O-])cc2[nH]1,i,-2,-8,-2,/,/
CCOc1ccccc1N(CC(=O)O)S(=O)(=O)c1ccccc1,i,3,-15,4,/,/
NC(=O)c1nsc(C(=O)N(c2ccc(Cl)cc2)C(C(=O)NCC2CCCO2)c2cccs2)c1N (centres undefined),/,-8,46*,1,3,50*
Cn1c(SCC(=O)NCc2ccc(F)cc2)nc2ccccc21,i,0,-2,0,/,/
COc1ccc(N2CCN(C(=O)COC(=O)Cc3ccc(F)cc3)CC2)cc1,i,3,-1,3,/,/
Oc1ccc(C2=NNC(=NCc3ccc4c(c3)OCO4)SC2)c(O)c1,i,-5,45*,-3,0,72*
NCC12CC3CC(C1)CC(c1ccc(Cl)cc1)(C3)C2,i,5,57*,21*,-4,76*
CCOc1ccc2nc(NC(=O)CN3C(=O)NC4(CCCC4)C3=O)sc2c1,i,4,2,-2,/,/
CCOc1ccccc1-c1nc(C(N)=O)c2[nH]c(=O)n(-c3ccc(F)cc3)c2n1,i,2,65*,-1,3,8
CCC(C(=O)NC1CCCC1)N(C(=O)c1snc(C(N)=O)c1N)c1ccc(OC)cc1 (centres undefined),i,-5,52*,-3,-1,62*
Cc1cccc(N(C(=O)c2snc(C(N)=O)c2N)C(C(=O)NCC2CCCO2)c2c[nH]c3ccccc23)c1 (centres undefined),i,1,77*,-1,4,81*
CC(C)c1nc(C(N)=O)c2[nH]c(=O)n(-c3ccc(F)cc3)c2n1,i,-4,0,-1,/,/
CN(C)CCCNc1cc(C(C)(C)C)nc2c(-c3ccccc3)cnn12,/,-2,66*,-1,1,34
COc1ccc(/C=N/NC(=O)CSCc2ccc([N+](=O)[O-])cc2)cc1OC,i,2,79*,3,1,71*
NS(=O)(=O)c1ccc(NC(=O)N2c3ccccc3Sc3ccccc32)cc1,/,4,46*,0,1,-2
SMILES,Neddylation inh,MBD2 inh,UBC13 polyUb,UHRF1 MBD2 ctr,Casp3 counter,UBC13 conf
COc1ccc(-c2c3c(nc4sc(C(=O)Nc5ccccc5)c(N)c24)CCC3)cc1,i,1,46*,7,2,38
CN(C)C(=O)c1cn(N(C)c2ncc(C(F)(F)F)cc2Cl)c(=O)c2ccccc12,i,-2,13,1,/,/
CC(=O)O[C@H]1[C@@H](O)[C@H](O)[C@H](Oc2c(O)c(C)c3c4c2[C@@H](C)CC[C@@H]4[C@@H](C)C[C@H]3C=C(C)C)O[C@H]1C,i,-4,52*,-1,-2,32
CCOC(=O)N1CCc2c(sc(NC(=O)CN(CC)CC)c2C#N)C1,i,-3,78*,-1,-2,95*
O=S(=O)(NN1CCOCC1)c1cc(Cl)cc(Cl)c1O,i,-2,-12,1,/,/
CCCCCCCCOC(=O)c1c(CSC(=N)N)n(C)c2cc(Br)c(OC(C)=O)cc12,i,3,96*,2,4,114*
Cn1nccc1-c1ccc(C(=O)Nc2cccc(NS(C)(=O)=O)c2)c2occc12,i,8,/,4,/,/
Cc1ccc(NC(=O)C2(C)CCN2C(=O)CCC2CCCC2)cc1C (centres undefined),i,1,/,-1,/,/
CC(=O)Nc1ccc(NC(=O)c2nc(S(=O)(=O)Cc3cccc(C)c3)ncc2Cl)cc1,i,3,45*,-4,2,47*
CCCc1nnc(NC(=O)c2nc(S(=O)(=O)Cc3ccc(C)cc3)ncc2Cl)s1,i,1,59*,-2,0,54*
Cc1cccc(CNC(=S)OCCN2CCCC23CCC(c2ccccc2)CC3)c1 (centres undefined),/,-3,/,-1,/,/
Nc1c(NCc2ccccc2)c(=O)[nH]c(=O)n1Cc1ccccc1,i,/,-10,/,/,/
Cc1ccc(NC(=O)CSc2nc3ccccc3c(=O)n2CCCC(=O)NCCCN2CCOCC2)cc1C,i,-2,48*,0,-1,55*
Cc1ccc(S(=O)(=O)N2CCCCC2)cc1C(=O)NCc1ccncc1,i,5,6,-1,/,/
Cc1cc(NC(=O)CSc2ccc(-c3ccc4c(c3)OCO4)nn2)no1,/,2,4,5,/,/
CCCCCCCCC(=O)N1CCN(c2cc3c(cc2F)c(=O)c(C(=O)O)cn3CC)CC1,i,-2,46*,-1,1,16
COc1ccc(C(C)NC(=O)c2ccccc2Br)cc1OC (centres undefined),i,-3,7,-1,/,/
CC(C)Oc1ccc(OCCCN2CCCCCC2)cc1,i,6,2,-2,/,/
Cc1cc(-n2c(SCC(=O)Nc3ccc(F)c(F)c3)nc3n[nH]c(C)c3c2=N)ccc1Cl,i,-2,6,-1,/,/
C[C@@H]1O[C@@H](O[C@H]2[C@H](Oc3cc(O)c4c(c3)OC(c3ccc(O)cc3)CC4=O)O[C@H](CO)[C@@H](O)[C@@H]2O)[C@H](O)[C@H](O)[C@H]1O (some centres undefined),i,-1,97*,-3,-2,100*
Cc1ccccc1NC(=O)c1c(C)[nH]c(=S)c(C#N)c1-c1ccc(Cl)cc1,i,0,50*,-1,-4,?
Cc1ccc(S(=O)(=O)NC(C)C(c2cccs2)N2CCN(C)CC2)cc1 (centres undefined),i,-7,1,0,/,/
